# Data: PMC13494018
# Values without a mark were called inactive. The rule behind the calls is not given here.
# Molecular target: CD276, Q5ZPR3
# Sequence (Q5ZPR3 whole entry): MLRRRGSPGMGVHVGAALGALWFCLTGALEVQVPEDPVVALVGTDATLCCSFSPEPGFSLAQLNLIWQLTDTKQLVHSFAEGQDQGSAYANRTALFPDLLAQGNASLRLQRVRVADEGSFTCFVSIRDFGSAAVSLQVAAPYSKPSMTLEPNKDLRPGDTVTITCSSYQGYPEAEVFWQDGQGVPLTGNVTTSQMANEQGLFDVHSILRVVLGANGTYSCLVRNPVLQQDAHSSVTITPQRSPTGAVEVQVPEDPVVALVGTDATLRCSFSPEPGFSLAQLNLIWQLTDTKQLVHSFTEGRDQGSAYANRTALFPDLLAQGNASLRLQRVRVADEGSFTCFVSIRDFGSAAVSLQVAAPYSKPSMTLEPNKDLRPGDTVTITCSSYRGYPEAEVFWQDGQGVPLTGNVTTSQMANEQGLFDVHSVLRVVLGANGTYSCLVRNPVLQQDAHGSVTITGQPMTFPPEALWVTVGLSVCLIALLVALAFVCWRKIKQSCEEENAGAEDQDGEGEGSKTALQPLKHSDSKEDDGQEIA
row,Binder,binding in a display sort
1,design_619_5728adc2-0aea-404f-92dd-a4575c53f550_2058_dldesign_0_cycle1_af2pred (protein) AAVAQSQLQITQNLVAWALSQLTTYGPAQGATIAKAVRDLALAAGLPEAVADELAAGAAGTAAEAKAKGAQAVALAQAAVAA,not found
2,design_619_5728adc2-0aea-404f-92dd-a4575c53f550_2329_dldesign_0_cycle1_af2pred (protein) SALTKKIEEKATKLVEEAAKTTPEEARKLATEALEIAKQSPEALSALAVELLKAAAKATPEVAAVLREVAAQAMRTAIEIARA,binds (active)
3,design_620_fbd04095-bef7-46a9-992d-f2cb8915922f_187_dldesign_0_cycle1_af2pred (protein) GEARRQFAEDTAAAAKQAAALYAADPEKAQQVKDAADKAVAAAESGEDAQLAGLSAIKVYQALVEAQKAA,not found
4,design_619_5728adc2-0aea-404f-92dd-a4575c53f550_1938_dldesign_0_cycle1_af2pred (protein) AKEEAKKLLEKTKKEAEKAVKEAEAGTPTTAAEQAVKVLEFGKEAVEKARELGDEETAEQIAQVTNEAVAKITKAAIAKAK,not found
5,design_620_fbd04095-bef7-46a9-992d-f2cb8915922f_158_dldesign_0_cycle1_af2pred (protein) IDTQANLELAKKSFNAALAQARRFAKTDRQAALAALKSAEVYAEAAEAADPAAGEELRKKVEEARKEIEAA,not found
6,design_619_5728adc2-0aea-404f-92dd-a4575c53f550_1912_dldesign_0_cycle1_af2pred (protein) AAQQQAQVAAAATQAVADQTIKVAEELGKYDPELAKKYKEEATKIKKQAQEAAKQGQQGLQQVNQLLSQALELLGEAAKKLREAK,not found
7,design_620_fbd04095-bef7-46a9-992d-f2cb8915922f_77_dldesign_0_cycle1_af2pred (protein) DAVTAQIKALGAAGVAQARADPENAVAIASRTNAQIWGLILAAGADAAASAVALEATRANAEAVRETTAAAAAAAAAAAAAAAA,not found
8,design_620_fbd04095-bef7-46a9-992d-f2cb8915922f_119_dldesign_0_cycle1_af2pred (protein) REAAAEELRRLAEEARRLGEAGTPEVRSMARMMATAMEVIARGGNVELALEALRAAAAGIANDGKFGAEMEELARRAEEAVR,not found
9,design_620_fbd04095-bef7-46a9-992d-f2cb8915922f_329_dldesign_0_cycle1_af2pred (protein) SAESQAKAEELLREAFKRITELADAAAKSGTEEELAKAKKEMEEIAEKVEKEAGPGAGELARNYLKTQLAAAKAAIAAAK,not found
10,design_620_fbd04095-bef7-46a9-992d-f2cb8915922f_328_dldesign_0_cycle1_af2pred (protein) DPKAQAQATAETLAKQAKKAATEALKLAKELGDKETAEKMKEIIKKVEELLEKAKKGTAEEAGAAALEILKLLSEARKELEKLKKKA,not found
11,design_619_5728adc2-0aea-404f-92dd-a4575c53f550_2492_dldesign_0_cycle1_af2pred (protein) AIADEIIALARAAAEAADPEESTRLMREAAELAVEKFPELTPEEANAVIGEFLEAAARASPEAAVIATRAAARLGAQLAA,not found
12,design_619_5728adc2-0aea-404f-92dd-a4575c53f550_2359_dldesign_0_cycle1_af2pred (protein) SQAQGELLEAVKYASKAMKLDPALAPQLQQAINLLVRAIVLLAQGDEAQAAEEAKKAAKLFEEAAKKASPEAAKELKKAAKEAEKAI,not found
13,design_619_5728adc2-0aea-404f-92dd-a4575c53f550_2217_dldesign_0_cycle1_af2pred (protein) DPAAALEKRTAAAMLAQAKAAVDADPALGRQRIANMEQLGKASPALAPYLLPAAEEARAYLAAKEAAAAA,not found
14,design_619_5728adc2-0aea-404f-92dd-a4575c53f550_1976_dldesign_0_cycle1_af2pred (protein) SPALLAARKAITETAAATINALTDPAAANLVGRAMIQGLQLAQQGEAAGAHAAAAVAALALVEAAAAAARALDAAAA,not found
15,design_620_fbd04095-bef7-46a9-992d-f2cb8915922f_347_dldesign_0_cycle1_af2pred (protein) DAVAAGQALLYAAKSQGYIGKAKKAVKEGKLEEAKEYAEKAEEYAKKSEEYAKQSGDAAVQAQAKKVQEQVKKTKEEVKKAE,not found
16,design_619_5728adc2-0aea-404f-92dd-a4575c53f550_2222_dldesign_0_cycle1_af2pred (protein) MENLEKAKELLEKAEAYVKAAAASDLATAQALLGQAVAAGQEAVELLKDSPIYPEVSRKVVELIRAGLAAVAAKA,not found
17,design_620_fbd04095-bef7-46a9-992d-f2cb8915922f_548_dldesign_0_cycle1_af2pred (protein) MNASERVIARAEAIIAEAAALGAAHPAMAGETAAIQALARSAARMARSGEHIEDAEKAVEVAEAMLAATAARAAALAA,not found
18,design_620_fbd04095-bef7-46a9-992d-f2cb8915922f_254_dldesign_0_cycle1_af2pred (protein) AERLRAAAERLEAAAAATPEAAEAALAEAAALAEEVAAEYPGLGQLILNTLRQAAGLSPEERARAVARQFRALADYL,not found
19,design_620_fbd04095-bef7-46a9-992d-f2cb8915922f_36_dldesign_0_cycle1_af2pred (protein) AAEEALKKLKELAEKTKKVAEEAGKVNPALAPEADFLSALAEAALNYAKKNAASPDFEKIAKKQLEQIKKALERAEKLLKEAKAQAA,not found
